Active and inactive are the calls of the source. How the source made its calls: active means hit-call score of the fitted dose curve at least 0.9, where 1 is the maximum; inactive means score below 0.9.
read-out: ABC Transporter (ABCC2), ABCC2 (gene 1244); assay: LTEA_HepaRG_ABCC2: Life Technologies and Expression Analysis (LTEA) Assay for ABC Transporter (ABCC2) using HepaRG (AID 2283464); details: mRNA level, 48 h; actives raise or lower the signal
Procedure: LTEA_HepaRG is a cell based, multiplexed-readout assay that uses HepaRG, a human liver cell line, with measurements taken at 48 hours after chemical dosing on a 96-well plate.LTEA_HepaRG_ABCC2 is one of 102 assay component(s) measured in the LTEA HepaRG cell culture assay. It is a marker of Steatosis/NR mediated transport.Data from the assay component LTEA_HepaRG_ABCC2 was analyzed into 1 endpoint. This assay endpoint, LTEA_HepaRG_ABCC2, was analyzed with bidirectional fitting relative to DMSO as the negative control and baseline of activity. Using a type of inducible reporter, measures of mRNA induction for gain or loss-of-signal activity can be used to understand regulation of transcription factor activity. To generalize the intended target to other relatable targets, this assay endpoint is annotated to the transporter intended target family, where the subfamily is ABC transporter.
A total of 1060 chemcials from the ToxCast library were tested in eight-point concentration-response experiments. Cell culture and cytotoxicity assays were conducted at Thermo Fisher Scientific's Custom Services facility (Madison, WI). A single lot of human HepaRG cells (Thermo Fisher Scientific, Frederick, MD) was used for the cell culture experiments. 96-well format collagen type I coated plates of human HepaRG cells were prepared using established methods. Briefly, cryopreserved HepaRG cells were thawed, plated at a density of approximately 100,000 cells/well in HepaRG Thaw, Plate, and General Purpose media (HPRG770, Thermo Fisher Scientific), and incubated for 48 hours. 0.5% DMSO was selected as vehicle control to balance the requisite need of DMSO in HepaRG cultures to maintain differentiation (for example, baseline metabolism, proportions of hepatocytes vs. cholangiocytes), while enabling further hepatic receptor pathway activation (for example, PXR and CAR) in response to chemical exposure. 48 hours after plating, the culture medium was replaced with HepaRG Serum-Free Incudtion Media. Cells were exposed to each test chemical in duplicate and maintained in CO2 incubators for another 48 hours. Chemical plates were thawed to room temperature and 200x concentrations of treatment groups were prepared. 8-point conentration-reponse curves were made with the highest exposure at 100 uM, followed by half-log dilutions, all in 0.5% DMSO. Each test plate contained variouse controls, induction positive controls (1mM phenobarbital), cytotoxicity positive controls ([…] aflatoxin B1), vehicle controls (0.5% DMSO), and total lysis controls (0.5% DMSO). Cell morphology images were taken using an Essen IncuCyte FLR automated microscope, with six 96-well plates imaged in about 24 minutes. Images were captured and exported and JPEG files. Spent culture media was transfered to black-well plates for the LDH assay, and remaining media was sorted at -80 C for later use. Cells were treated with RLT buffer and frozen until shipped for gene expression analysis. Total RNA was isolated from the cell suspension in 75 uL of Buffer RLT (Qiagen, Germantown, MD 20874) by Quintiles/Expression Analysis (Durham, NC) using a custom isolation procedure. Total RNA from each plate well was transferred to a preamplification plate. Fluidigm's 96.96 Dynamic ArrayTM (Fluidigm, Amsterdam, the Netherlands) technology was used for gene expression analyses by quantitative reverse transcription polymerase chain reaction (qRT-PCR, performed by Quintiles/Expression Analysis, Durham, NC)89. Standard TaqManTM Assays (Applied Biosystems/ThermoFisher Scientific, Foster City, CA) were used to assess the expression of 93 genes selected based on their selectivity and sensitivity to important hepatic receptors known to be modulated by environmental chemicals; importance in human hepatocyte functionality; and hepatotoxicity. […]

SMILES	outcome	AC50
CNC(=O)[C@H]1O[C@@H](n2cnc3c(NCc4cc(Cl)ccc4OCc4cc(C)no4)ncnc32)[C@H](O)[C@@H]1N	inactive	–
Cc1cc(NC(=O)C(=O)O)cc(C)c1Oc1ccc(O)c2c1CCC2	inactive	–
O=C(N[C@@H](Cc1ccccc1)[C@@H](O)C(=O)N1C[C@@H](O)[C@@H](O)C1)c1cc2cc(Cl)ccc2[nH]1	inactive	–
O=c1c(O)c(-c2ccc(O)c(O)c2)oc2cc(O)cc(O)c12	inactive	–
Cc1cccc(Nc2cc(Cl)nc(SCC(=O)O)n2)c1C	–	82.3 µM (active)
CN1CCCC1=O	inactive	–
NCCO	inactive	–
Cc1ccc(C)c(C)c1	inactive	–
CCCCCCCCCCO	inactive	–
C[Si]1(C)O[Si](C)(C)O[Si](C)(C)O[Si](C)(C)O1	inactive	–
Cc1nc(C)nc(N2C[C@@H](C)N(c3ccnc([C@@H](C)O)n3)[C@@H](C)C2)n1	inactive	–
Cc1ccc2ncccc2c1	inactive	–
C1CCC(SSC2CCCCC2)CC1	inactive	–
CC1(C)NC(=O)NC1=O	inactive	–
FC(F)(F)C(F)(F)C(F)(F)C(F)(F)C(F)(F)C(F)(F)CCI	inactive	–
COc1cc(C=O)ccc1O	inactive	–
CCCCc1ccc2c(n1)[C@@H](c1ccc(OC)cc1C[C@H](C)C(=O)O)[C@H](C(=O)O)[C@H]2c1ccc2c(c1)OCO2	inactive	–
O=C(O)CCCCC(=O)O	inactive	–
CC(=O)OCCOCCOCCOC(C)=O	inactive	–
Nc1nc(N)c2nc(CNc3ccc(C(=O)N[C@@H](CCC(=O)O)C(=O)O)cc3)cnc2n1	inactive	–

SMILES	outcome	AC50
C=CCOC(=O)c1ccccc1C(=O)OCC=C	inactive	–
Cc1ccc(N(C)C)cc1	inactive	–
CC1(C)CC(N=C=O)CC(C)(CN=C=O)C1 (stereo not given)	inactive	–
CC(CO)OC(C)CO (stereo not given) (tested in a mixture with another compound)	inactive	–
CCOc1ccc2c(c1)C(C)=CC(C)(C)N2	inactive	–
CCCCCC(=O)O	inactive	–
CCNc1cccc(C)c1	inactive	–
CCOC(=O)C(C)(C)Oc1ccc(Cl)cc1	inactive	–
Cc1ccccc1Cl	inactive	–
Nc1ccc(S(=O)(=O)c2ccc(N)cc2)cc1	inactive	–
NS(=O)(=O)c1cc2c(cc1Cl)NCNS2(=O)=O	inactive	–
Cc1ccc(Cl)cc1	inactive	–
NC(=O)Cn1c(=O)cc(CCN2CCN(c3nccc4sccc34)CC2)c2ccc(F)cc21	inactive	–
O=[N+]([O-])C(CO)(CO)CO	inactive	–
CCCCCCC(=O)OCC	inactive	–
COc1cc(-c2nc(NC(=O)c3cc4cc(C)cc(C)c4n3CC(=O)O)sc2CCC2CCCCC2)c(OC)cc1Cl	–	7.35 µM (active)
CC1=C(/C=C/C(C)=C/C=C/C(C)=C/CO)C(C)(C)CCC1	–	52.2 µM (active)
CCCCCCCCCCCCCCCC	inactive	–
CC(=O)Oc1ccccc1C(=O)O	inactive	–
Cc1nc(-c2ccc3c(c2)CCN(CCC2CCC(NC(=O)/C=C/c4ccc(F)cc4)CC2)CC3)no1 (stereo not given)	inactive	–
